Measured values reported in PubChem BioAssay (Tox21).
Several values for one entry are separate records, joined by “and”; a condition that tells them apart may be missing. Equal entries are not always repeated. Results filed as inconclusive are left out. A structure can be active in one record and inactive in another. Activity calls are given as the source filed them. Unless noted, calls come from the whole dose curve; as a rule, active = well fitted curve in the direction sought with a large enough effect in the repeat runs; inconclusive = weak or mixed curves; inactive = no such curve, though single readings can be large; an effect the other way counts as inactive or inconclusive.

Legend:
[1] = qHTS assay to identify small molecule agonists of the hypoxia (HIF-1) signaling pathway - cell viability counter screen (AID 1224844; calls by dose curve; note: nearly all actives have a fitted effect of over 50% in size; note: potency is the fitted concentration of half-maximal effect)
How it was run: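 HRE-bla ME-180; 0.5% dFBS; cpd 17 h, 37C, 5% CO2; CellTiter-Glo lum., 30 min RT, post-FRET read, same wells.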

[2] = qHTS assay to identify small molecule agonists of the hypoxia (HIF-1) signaling pathway (AID 1224846; active = well fitted activation curve with a large enough effect in the signal ratio in the repeat runs, not every such curve was filed as active; the % refers to the signal ratio)
How it was run: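 Reporter induction in HRE-bla ME-180 cells is taken as agonism: cells sit 5 hrs after plating, receive compounds or DMSO only, incubate 17 hrs at 37C under 5% CO2, and are loaded with CCF4-AM for beta-lactamase FRET measurement.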

[3] = qHTS assay to identify small molecule agonists of H2AX - cell viability counter screen (AID 1224847; calls by dose curve; note: nearly all actives have a fitted effect of over 30% in size; note: potency is the fitted concentration of half-maximal effect)
How it was run: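 For this counter screen, overnight-attached CHO-K1 cells received test compounds (15 concentrations, 0.76% DMSO final); 3 hr later at 37C, CellTiter-Glo reagent was added and luminescence recorded after 30 min at room temperature.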

[4] = qHTS assay to identify small molecule antagonists of the estrogen related receptor (ERR) signaling pathway from Tox21 library (AID 1224848); note: nearly all actives have a fitted effect of over 50% in size; note: potency is the fitted concentration of half-maximal effect
How it was run: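 Compounds dissolved in DMSO are pin-transferred onto ERR reporter cells (2,000 per well) that have settled for 6 h at 37 C. Plates then incubate 18 h at 37 C before ONE-Glo luciferase reagent and a luminescence read 30 min later.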

[5] = qHTS assay to identify small molecule agonists of the estrogen related receptor (ERR) signaling pathway from Tox21 library (AID 1224849; calls by dose curve; note: nearly all actives have a fitted effect of over 15% in size); conditions: ERR reporter cell line, ONE-Glo luciferase, 18 h
How it was run: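 Tox21 compounds tested for ERR agonism in an NTP reporter cell line: 18 h treatment at 37 C, then ONE-Glo luminescence.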

[6] = A CellTox Green Cytotoxicity Assay to monitor cytotoxicity in HEK293 cells - 0 hour (AID 1224869); note: nearly all actives have a fitted effect of over 50% in size
How it was run: (§1)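 Tox21 screen in HEK293: membrane-impermeant cyanine dye fluoresces on binding dead-cell DNA; compound pinned 5 h post-seeding, plates held at 37 C, signal read repeatedly through 40 h.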

[7] = qHTS RealTime-Glo MT Cell Viability Assay in HEK293 cells - 16 hour (AID 1224872); note: nearly all actives have a fitted effect of over 50% in size; note: potency is the fitted concentration of half-maximal effect
How it was run: (§2)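 HEK293 cells seeded with NanoLuc/prosubstrate reagent, rested 5 h at 37 C, then dosed and kept at 37 C up to 40 h. Nonlytic real-time luminescence from viable cells read at 0, 8, 16, 24, 32 and 40 h.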

[8] = A CellTox Green Cytotoxicity Assay to monitor cytotoxicity in HEK293 cells - 24 hour (AID 1224875); note: nearly all actives have a fitted effect of over 45% in size; note: potency is the fitted concentration of half-maximal effect
How it was run: as §1

[9] = qHTS RealTime-Glo MT Cell Viability Assay in HepG2 cells - 32 hour (AID 1224877); note: nearly all actives have a fitted effect of over 55% in size; note: potency is the fitted concentration of half-maximal effect
How it was run: (§3)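 HepG2 cells (600/well) were dispensed with RealTime-Glo reagents, incubated 5 h at 37 °C, then treated with compounds in DMSO for up to 40 h. Nonlytic NanoLuc luminescence reflecting viable cells was read at each stated time point.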

[10] = A CellTox Green Cytotoxicity Assay to monitor cytotoxicity in HepG2 cells - 24 hour (AID 1224878); note: nearly all actives have a fitted effect of over 45% in size; note: potency is the fitted concentration of half-maximal effect
How it was run: (§4)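 Measurements at 0, 8, 16, 24, 32 and 40 h of treatment captured CellTox Green fluorescence in HepG2 cells that had been co-plated with reagent and preincubated 5 h at 37 C/5% CO2.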

[11] = A CellTox Green Cytotoxicity Assay to monitor cytotoxicity in HepG2 cells - 40 hour (AID 1224879); note: nearly all actives have a fitted effect of over 40% in size; note: potency is the fitted concentration of half-maximal effect
How it was run: as §4

[12] = qHTS RealTime-Glo MT Cell Viability Assay in HEK293 cells - 0 hour (AID 1224880); note: top concentration of the series differs between compounds; nearly all actives have a fitted effect of over 45% in size
How it was run: (§5)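 HEK293 + NanoLuc + prosubstrate, 600 cells/well; 5 h, 37 C/5% CO2; compound 23 nL in DMSO by pintool; 37 C; luminescence read at 0, 8, 16, 24, 32 and 40 h time points.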

[13] = qHTS RealTime-Glo MT Cell Viability Assay in HepG2 cells - 24 hour (AID 1224867); note: nearly all actives have a fitted effect of over 50% in size; note: potency is the fitted concentration of half-maximal effect
How it was run: as §3

[14] = qHTS RealTime-Glo MT Cell Viability Assay in HEK293 cells - 32 hour (AID 1224868); note: nearly all actives have a fitted effect of over 50% in size; note: potency is the fitted concentration of half-maximal effect
How it was run: as §2

[15] = qHTS RealTime-Glo MT Cell Viability Assay in HepG2 cells - 40 hour (AID 1224870); note: nearly all actives have a fitted effect of over 50% in size; note: potency is the fitted concentration of half-maximal effect
How it was run: (§6)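 HepG2 cells (600/well) mixed with RealTime-Glo MT reagent, settled 5 h at 37 C/5% CO2 before compound addition. Nonlytic NanoLuc luminescence from viable-cell prosubstrate reduction read repeatedly during 40 h treatment at 37 C.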

[16] = A CellTox Green Cytotoxicity Assay to monitor cytotoxicity in HEK293 cells - 40 hour (AID 1224871); note: nearly all actives have a fitted effect of over 45% in size; note: potency is the fitted concentration of half-maximal effect
How it was run: as §1

[17] = qHTS RealTime-Glo MT Cell Viability Assay in HepG2 cells - 8 hour (AID 1224873); note: nearly all actives have a fitted effect of over 55% in size; note: potency is the fitted concentration of half-maximal effect
How it was run: as §6

[18] = qHTS RealTime-Glo MT Cell Viability Assay in HEK293 cells - 40 hour (AID 1224874); conditions: RealTime-Glo luminescence; max response: stronger effect = lower value; note: nearly all actives have a fitted effect of over 50% in size; note: potency is the fitted concentration of half-maximal effect
How it was run: as §5

[19] = A CellTox Green Cytotoxicity Assay to monitor cytotoxicity in HepG2 cells - 16 hour (AID 1224876); note: nearly all actives have a fitted effect of over 45% in size; note: potency is the fitted concentration of half-maximal effect
How it was run: as §4
% is set by controls: 0 for no effect and ±100 for the full control effect.

Cc1ccc(-c2ccccc2)cc1
active: Potency [10] 43.6 µM | Potency [11] 43.6 µM
inactive: Potency [1] | Potency [2] | Potency [3] | Potency [4] | activity change, positive = activation ([5]; at 92.4 µM (top of the series)) -3.62% | Potency [6] | Potency [7] | Potency [8] | Potency [9] | Potency [12]

CC(C)(C)NSc1nc2ccccc2s1
inactive: Potency [1] | Potency [2] | Potency [3] | Potency [13] | Potency [14] | Potency [6] | Potency [15] | Potency [16] | Potency [7] | Potency [17] | max response [18] 8.62% | Potency [8] | Potency [9] | Potency [10] | Potency [11] | Potency [12]

CCCCCCC1CCCC(=O)O1 (configuration not stated)
inactive: Potency [1] | Potency [2] | Potency [3] | Potency [4] | activity change, positive = activation ([5]; at 92.4 µM (top of the series)) 0.936% | Potency [14] | Potency [6] | Potency [15] | Potency [16] | Potency [7] | max response [18] 3.13% | Potency [8] | Potency [19] | Potency [9] | Potency [10] | Potency [11] | Potency [12]

CCN(CC)C(=O)c1cc(S(=O)(=O)Cc2ccccc2)c(N2CCC(c3ccccc3)CC2)cc1N(CC)CCN(C)C
active: Potency [1] 10.8 µM | Potency [3] 31.5 µM | Potency [4] 21.4 µM | Potency [13] 17.2 µM | Potency [14] 8.61 µM | Potency [16] 17.2 µM | Potency [7] 15.3 µM | Potency [18] 7.67 µM | Potency [8] 19.3 µM | Potency [19] 17.2 µM | Potency [9] 17.2 µM | Potency [10] 17.2 µM | Potency [11] 13.6 µM
inactive: Potency [2] | activity change, positive = activation ([5]; at 42.5 µM (top of the series)) -79.2% | Potency [6] | Potency [12]

CCC(C)[O-].CCC(C)[O-].CCOC(=O)/C=C(/C)[O-].[Al+3]
inactive: Potency [1] | Potency [2] | Potency [3] | Potency [13] | Potency [14] | Potency [6] | Potency [15] | Potency [16] | Potency [7] | Potency [17] | max response [18] 0.788% | Potency [8] | Potency [19] | Potency [9] | Potency [10]

c1ccc(C(O[C@@H]2CCCN(CCc3ccc4c(c3)OCO4)C2)c2ccccc2)cc1
inactive: Potency [1] | Potency [2] | Potency [13] | Potency [6] | Potency [15] | Potency [17] | Potency [8] | Potency [19] | Potency [9] | Potency [10]

CCCCN(CCCC)CC(O)c1cc(Cl)cc2c1-c1ccc(Cl)cc1/C2=C/c1ccc(Cl)cc1 (configuration not stated)
inactive: Potency [1] | Potency [2] | activity change, positive = activation ([5]; at 42.5 µM (top of the series)) -23.2% | Potency [14] | Potency [6] | Potency [16] | Potency [7] | max response [18] -17.2% | Potency [8] | Potency [12]
active: Potency [19] 21.3 µM | Potency [10] 23.9 µM | Potency [11] 23.9 µM

O=C1CCc2cc(OCCCCc3nnnn3C3CCCCC3)ccc2N1
inactive: Potency [1] | Potency [3] | Potency [13] | Potency [6] | Potency [15] | Potency [16] | Potency [17] | Potency [8] | Potency [19] | Potency [9] | Potency [10]

CC(C)(C)c1ccc(C(O)CCCN2CCC(C(O)(c3ccccc3)c3ccccc3)CC2)cc1 (configuration not stated)
active: Potency [1] 21.3 µM | Potency [3] 34.8 µM | Potency [13] 6.01 µM | Potency [14] 4.77 µM | Potency [15] 4.77 µM | Potency [16] 7.56 µM | Potency [7] 6.74 µM | Potency [18] 4.77 µM | Potency [19] 10.7 µM | Potency [9] 5.35 µM | Potency [10] 8.49 µM
inactive: Potency [6]

CC1(C)CCC[C@]2(C)[C@H]3CC(=O)O[C@]3(C)CC[C@@H]12
active: Potency [16] 49 µM | Potency [8] 49 µM
inactive: Potency [1] | Potency [2] | Potency [13] | Potency [14] | Potency [6] | Potency [15] | Potency [7] | Potency [17] | max response [18] -15.3% | Potency [9] | Potency [10] | Potency [11] | Potency [12]

Oc1c(I)cc(Cl)c2cccnc12
12.3 µM (active) and inactive: Potency [16]
active: Potency [4] 19.3 µM and 11.9 µM | Potency [14] 24.5 µM | Potency [18] 24.5 µM | Potency [11] 34.6 µM and 5.35 µM
inactive: Potency [1] | Potency [3] | activity change, positive = activation ([5]; at 42.5 µM (top of the series)) -30.5% | activity change, positive = activation ([5]; at 92.4 µM (top of the series)) -54.8% | Potency [13] | Potency [6] | Potency [15] | Potency [7] | Potency [8] | Potency [9] | Potency [10] | Potency [12]

O=C1c2ccccc2C(=O)N1SC1CCCCC1
inactive: Potency [6] | Potency [12]
inactive and 43.6 µM (active): Potency [15]
active: Potency [1] 54.9 µM | Potency [3] 89.7 µM and 89.8 µM | Potency [13] 38.9 µM | Potency [14] 24.5 µM and 38.9 µM | Potency [16] 12.3 µM and 21.9 µM | Potency [7] 34.6 µM and 38.9 µM | Potency [17] 38.9 µM | Potency [18] 21.9 µM and 38.9 µM | Potency [19] 43.6 µM | Potency [9] 43.6 µM | Potency [10] 21.9 µM | Potency [11] 24.5 µM

CCCCCCCCCCC[C@@H](C[C@@H]1OC(=O)[C@H]1CCCCCC)OC(=O)[C@H](CC(C)C)NC=O
active: Potency [14] 9.52 µM | Potency [7] 13.4 µM | Potency [18] 6.74 µM | Potency [11] 19 µM
inactive: Potency [1] | Potency [2] | Potency [13] | Potency [6] | Potency [15] | Potency [17] | Potency [8] | Potency [19] | Potency [9] | Potency [10] | Potency [12]

Cc1ccc(N/N=c2\c(=O)cc/c(=N\Nc3ccc(S(=O)(=O)O)cc3)c2=O)c(C)c1
inactive: Potency [1] | Potency [2] | Potency [4] | activity change, positive = activation ([5]; at 92.4 µM (top of the series)) -2.81% | Potency [13] | Potency [14] | Potency [6] | Potency [15] | Potency [7] | Potency [17] | max response [18] 1.45% | Potency [19] | Potency [9] | Potency [10] | Potency [11] | Potency [12]

O=C(O)[C@H](O)[C@@H](O)[C@H](O[C@@H]1O[C@H](CO)[C@H](O)[C@H](O)[C@H]1O)[C@H](O)CO
inactive: Potency [1] | Potency [3] | Potency [13] | Potency [14] | Potency [6] | Potency [15] | Potency [16] | Potency [7] | Potency [17] | max response [18] 11.3% | Potency [8] | Potency [19] | Potency [9] | Potency [10] | Potency [11] | Potency [12]
